Results from a collection of fitness landscapes (doi:10.1016/j.celrep.2020.107928).
Whole data set: some 81,000 sequences, median “one-hybrid fitness for binding parS DNA” near -0.17, cut for the highest 2% near 0.51. This excerpt belongs to a sample that is enriched for the highest values.

B1: Caulobacter ParB omega fusion; a variant is named by its letters at X, in order, B8GW30 (parent)
chain: MESVVVGEPGMSEGRRGLGRGLSALLGEVDAAPAQAPGEQLGGSREAPIEILQRNPDQPRRTFREEDLEDLSNSIREKGVLQPILVRPSPDTAGEYQIVAGERAWRAAQRAGLKTVPIMVRELDDLAVLEIGIIENVQRADLNVLEEALSYKVLMEKFERTQENIAQTIGKSXSHVANXMRLLXLPDEVQSYLVSGELTAXHARAIAAAADPVALAKQIIEGGLSVRETEALARKAPNLSAGKSKGGRPPRVKDTDTQALESDLSSVLGLDVSIDHRGSTGTLTITYATLEQLDDLCNRLTRGI

Variants of: B1
Assay: one-hybrid fitness for binding parS DNA (scaled: cognate 1, non-cognate 0); higher = stronger binding
Conditions: with parS DNA site
Outline: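 Caulobacter ParB libraries with four specificity codons randomised were screened by bacterial one-hybrid selection in the E. coli USO strain, using a HIS3 reporter whose site lies 19 bp from the promoter. Selection ran for 48 hours at 37°C on M9 lacking histidine, with 0.1 mM IPTG and 5 mM 3-AT. Plasmids were Illumina-sequenced before and after selection, three replicate libraries were pooled, and variants with under 10 reads were dropped. Fitness is the log change in each variant's read ratio to wild type, rescaled against the cognate and non-cognate sites.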

Variant | one-hybrid fitness for binding parS DNA
RFNK | 0.203
YQGC | ≤ 0.2
RRKQ | ≤ 0.2
RRKC | 0.649
RRVC | 0.673
RRKR | ≤ 0.2
PLTK | ≤ 0.2
INSY | ≤ 0.2
ENFG | ≤ 0.2
RTYK | ≤ 0.2
RTWH | 0.254
RTWT | 0.916
RTQM | 0.352
RTQQ | ≤ 0.2
RTRT | 0.747
RTRK | ≤ 0.2
RTWN | 0.461
RTQT | 0.925
RTYR | ≤ 0.2
RTYT | 0.952
RTRD | ≤ 0.2
RGTV | ≤ 0.2
KKRF | ≤ 0.2
SRPQ | ≤ 0.2
ITEL | ≤ 0.2
RTSK | ≤ 0.2

Variant | one-hybrid fitness for binding parS DNA
RTSF | 0.246
RTGR | ≤ 0.2
RTGT | 0.912
RTST | 0.91
RTGP | ≤ 0.2
TRWL | ≤ 0.2
HSDW | ≤ 0.2
HVPD | ≤ 0.2
GQVR | ≤ 0.2
FGAG | ≤ 0.2
NLVS | ≤ 0.2
RHVM | ≤ 0.2
RHVK | ≤ 0.2
RHKT | 0.745
RHKF | 0.255
RHVT | 0.637
RHKK | ≤ 0.2
TMRL | ≤ 0.2
CWHG | 0.244
MPLG | ≤ 0.2
YPFR | ≤ 0.2
RTKG | 0.872
RTKR | ≤ 0.2
RTVG | 0.979
RTVH | ≤ 0.2
RTKN | 0.441

Variant | one-hybrid fitness for binding parS DNA
RTVD | ≤ 0.2
KCHG | ≤ 0.2
GQFL | ≤ 0.2
PQKC | ≤ 0.2
NWQS | ≤ 0.2
RRAS | 0.652
RRAH | ≤ 0.2
RRFS | 0.743
RRFH | ≤ 0.2
RRFN | 0.314
RCAN | 0.477
RRAN | 0.583
RRAD | ≤ 0.2
RRFP | ≤ 0.2
MEPC | ≤ 0.2
GRGV | ≤ 0.2
MVCR | ≤ 0.2
PWNF | ≤ 0.2
ATEL | ≤ 0.2
REGS | ≤ 0.2
FMKF | ≤ 0.2
IDST | ≤ 0.2
HFES | ≤ 0.2
QITI | ≤ 0.2
LTWC | ≤ 0.2
